Here are results for 40 molecules from PubChem BioAssay (NCI).

Compounds without any hit were thinned out: in the full panel of roughly 83,000, 20% have a hit.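 The test compound was applied at a single concentration to cells in 96-well plates for 48 hours, and percent growth was recorded.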 Values without a mark were called inactive. The source made the active and inactive calls. The calls were made as follows: active = growth percent below 10; inactive = the rest.

The test system of this experiment is HL-60(TB) leukemia. Description: NCI-60 one-dose screen, 48 h (100 = growth as untreated, 0 = no growth, -100 = all killed). The following applies: 10 µM unless noted.
Take `CC(C)(C)CC(C)(C)Nc1c(-c2ccc(-c3ccccc3)cc2)nc2cnccn12`: the growth was 92.9%.

Regarding `CCCCCCC(=O)C(C)C`, the growth is 101%.

With `O=c1c2cc(F)ccc2sc2c(NCCCNCCO)nc3ccc(F)cc3c12`, the growth was 54.6%.

With `Cc1ccc(C2CC(c3cccc(Nc4ccncc4)c3)=NN2c2ccc(Cl)cc2)cc1` (stereo not given), the growth was -55.6% (active).

As to `Cn1c2ccccc2c2c3[nH]c(=O)[nH]c(=O)c3c3c4ccccc4n(C)c3c21`, the growth was 48.9%.

`CCOc1ccc2nc(C)cc(Nc3ccc(Br)cc3)c2c1`: the growth is 107%.

As for `COc1ccc(CNc2c3ccccc3nc3ccccc23)cc1OC`, the growth was 12.7%.

Take `C=CCOC1=CC(=O)c2ccccc2C1=O`: the growth was 41.6%.

For `CCOC(=O)c1sc(N)nc1-c1ccccc1`, the growth was 98.3%.

As for `CC(O)C(F)(F)C(F)(F)C(F)(F)F` (stereo not given), the growth is 101%.

As for `CN(CCCNC(=O)CCOCCOCCOCCNC(=O)Cc1ccc2ccc3cccc4ccc1c2c34)CCCNc1cc(-c2ccc3ccccc3c2)nc2ccccc12`, the growth is -77.6% (active).

For `NC(=Nc1ccccc1)SCCCCSC(N)=Nc1ccccc1`, the growth was 79.5%.

On to `O=C(Nc1ccsc1C(=O)NC1CCCCC1)c1ccc(F)cc1`, for which the growth is 90.2%.

With `Nc1nn(C(=O)Nc2ccc(Cc3ccccc3)cc2)c2ccc(Cl)cc12`, the growth was 24.9%.

Take `N#CC[C@H](C1CCCC1)n1cc(-c2ncnc3[nH]ccc23)cn1`: the growth was 97.7%.

On to `N#Cc1c(-c2ccc(Cl)cc2)nc(N/N=C/c2cccc(Br)c2)nc1N1CCOCC1`, for which the growth was 40.6%.

For the molecule `Cc1cnc(Nc2ccc(N3CCN(C)CC3)cc2)nc1Nc1ccc(Cl)c(NS(=O)(=O)C(C)(C)C)c1`, the growth is -13.4% (active).

`CN(C)CCC=C1c2ccccc2C(C)(C)c2ccccc21`: the growth was 85.5%.

In the case of `O=C(Nc1ccccc1Cl)c1cnc2ccc(C3CCNCC3)cn12`, the growth was 103%.

Turning to `Oc1ccc(Nc2ccccc2)cc1`, the growth was 66.5%.

With `COc1ccc(C2=Nc3c/c(=C\c4c(O)[nH]c5cc(Cl)ccc45)ccc3=N2)cc1`, the growth is 12.4%.

Regarding `O=S(=O)(c1ccccc1)n1ccc(-c2ccc3c(c2)CCO3)n1`, the growth was 109%.

Regarding `CCCCCCNC(=O)Oc1ccc(/C(=C(\C)c2ccc(OC)cc2)c2ccc(OCCN3CCCCC3)cc2)cc1`, the growth is 46.3%.

`Cc1cccc(NC(=O)CSc2nc3ccc([N+](=O)[O-])cc3[nH]2)c1`: the growth is 86.1%.

In the case of `COc1ccc(/C=C/c2c(C(=O)/C=C/c3ccccc3)c(C)nc3ccccc23)cc1`, the growth is 6.07% (active).

On to `CN(C)c1ccc(-c2nc3ncc(Br)cc3o2)cc1`, for which the growth was 85.8%.

Turning to `COC(=O)[C@H](Cc1cn(C)cn1)NC(=O)[C@@H](NC(=O)Nc1cc(C(F)(F)F)cc(C(F)(F)F)c1)C(C)(C)C`, the growth was -56.2% [100 µM] (active).

In the case of `O=[N+]([O-])c1ccc(N/N=C\c2ccccc2[N+](=O)[O-])nc1`, the growth is 109%.

Consider `CC(=O)Oc1cc(OC(C)=O)c2ccccc2c1OC(C)=O`, for which the growth was 23.3%.

For `Cc1ccc(S(=O)(=O)NN/C(N)=N\S(=O)(=O)c2cc(C)c(Cl)cc2SCc2ccccc2)cc1`, the growth was 83.6%.

Regarding `CCN(CC)CCNc1ccc(C)c2sc3cc(Cl)ccc3c(=O)c12`, the growth was 17%.

As for `Cc1ccc(-c2nc(SCc3nc4cc(Cl)c(Cl)cc4[nH]3)[nH]c(=O)c2C#N)cc1`, the growth was 96.9%.

Take `COc1ccc2[nH]c(-c3ccccc3)c(C=C(C#N)C#N)c2c1`: the growth was -49.1% (active).

For the molecule `CCCCOc1ccc(NC(=O)Nc2nnc(C)s2)cc1`, the growth was 80.7%.

For `Cc1cn(C(C=O)OC(C=O)CO)c(=O)[nH]c1=O` (stereo not given), the growth was 103%.

For `CCOC(=O)c1nc2c3ccccc3cnn2c1C(=O)c1ccc(OC)cc1`, the growth was 102%.

Take `Nc1ncnc(Nc2ccc(C(F)(F)F)cc2)n1`: the growth is 89.2%.

Regarding `OC(c1cc(-c2cccc(Cl)c2)nc2ccccc12)C1CCCCN1` (stereo not given), the growth is -63.1% (active).

With `BrCCCOc1ccc(Oc2ccc(OCCCBr)cc2)cc1`, the growth is 106%.

In the case of `CC1(C)[C@@H](O)CC[C@]2(C)[C@H]3CC[C@@H]4[C@H]5[C@H](c6cn(-c7ccccc7)nn6)CC[C@]5(CO)CC[C@@]4(C)[C@]3(C)CC[C@@H]12`, the growth was 74.8%.
